Measurements published in PubChem BioAssay (Tox21).
Records with an inconclusive call do not appear. Entries that show only a call come without a potency. Some compounds were tested as several samples or in several runs, with calls that do not always agree. Active and inactive are the calls of the source. Calls come from the whole dose curve; as a rule, active = well fitted cell-killing curve with a large enough effect in the repeat runs; inconclusive = weak or mixed curves, or effect the other way; inactive = no such curve, though single readings can be large or run the other way.
Potency is the fitted concentration of half-maximal effect.

Assay: qHTS assay to identify small molecule agonists of the RXR signaling pathway - cell viability counter screen (AID 1159529); note: nearly all actives have a fitted effect of over 50% in size
Details: RXR-alpha-bla HEK293T viability, CellTiter-Glo, 16 h; series mostly up to 76.8 µM
Source text: National Center for Advancing Translational Sciences [NCATS]
NIH Chemical Genomics Center [NCGC]
U.S. Environmental Protection Agency [EPA]
National Institutes of Environmental Health Sciences [NIEHS]
National Toxicology Program [NTP]
U.S. Food and Drug Administration [FDA]
The Retinoid X receptor (RXR), a nuclear hormone receptor expressed in liver, spleen, placenta, epidermis, central nervous system. These receptors are able to form homo and heterodimers with other nuclear receptors and due to this heterodimerizing ability, RXR functions as master regulators producing diverse physiological effects. Three subtypes of RXR exist; alpha, beta and gamma. Retinoid X receptor alpha (RXR-alpha) has potential roles in metabolic signaling pathways, skin alopecia, dermal cysts, cardiac development, insulin sensitization etc. Therefore screening environmental chemicals on RXR-alpha signaling can be used for the studies focused on such therapeutic applications. For quantification of RXR-alpha ligands signaling, GeneBLAzer RXR alpha-UAS-bla HEK 293T (Life Technologies, Carlsbad, CA) cells containing a beta-lactamase reporter-gene under control of Retinoid X receptor-alpha response element were used to screen Tox21 10K library. The cytotoxicity of the Tox21 compound library against the RXR-alpha HEK 293T cell line was tested in parallel by measuring cell viability using CellTiter-Glo assay (Promega Corporation, Madison, WI) in the same wells.
Tox21 Assay Protocol Summary:
RXR-alpha HEK 293T cells were dispensed at 2,000 cells/6 uL of assay medium containing 2% charcoal-stripped FBS using a Multidrop Combi (ThermoFisher Scientific, Waltham, MA) dispenser. The assay was performed in black wall/clear-bottom 1536-well plates (Greiner Bio-One North America Inc. Monroe, NC). Tetraoctyl ammonium bromide was used as a positive control in the cytotoxicity screen. After the assay plates were incubated at 37 C and 5% CO2 for 5 hr, 23 nL of compounds dissolved in DMSO, positive control or DMSO only were transferred to the assay plate by a Pintool station (Kalypsys, San Diego, CA). The assay plates were incubated at 37 C and 5% CO2 for 16 hr. One uL of LiveBLAzer B/G FRET substrate (Life Technologies) was added using a Flying Reagent Dispenser (FRD) (Aurora Discovery, San Diego, CA) and the plates were incubated at room temperature for 2 hr. Fluorescence intensity (405 nm excitation, 460/530 nm emission) was measured using an Envision plate reader (PerkinElmer, Shelton, CT). For cytotoxicity, 4 uL/well of CellTiter-Glo reagent was added into the assay plates using an FRD. After 30 min incubation at room temperature, the luminescence intensity was measured using a ViewLux plate reader (PerkinElmer).
For `NC(=O)NS(=O)(=O)c1ccc(N)cc1`, the Potency was “inactive”.
With `CC1(C)CCC(C)(C)c2cc(C(=O)Nc3ccc(C(=O)O)cc3)ccc21` the Potency was “inactive”.
For `Nc1ccc2cc(S(=O)(=O)O)cc(O)c2c1N=Nc1ccccc1C(F)(F)F`, the Potency was “inactive”.
With `CC[C@H]1O[C@]2(CC[C@@H]1C)C[C@@H]1C[C@@H](C/C=C(\C)C[C@@H](C)/C=C/C=C3\CO[C@@H]4[C@H](O)C(C)=C[C@@H](C(=O)O1)[C@]34O)O2` the Potency was 19.3 µM (active).
In the case of `O=C(Oc1cccc2cccnc12)c1ccccc1`, the Potency is reported as 8.49 µM (active).
For `[Cl][Bi]([Cl])([c]1ccccc1)([c]1ccccc1)[c]1ccccc1`, the Potency was 2.74 µM (active).
For `O=C(OC[C@H]1O[C@@H](OC(=O)c2cc(O)c(O)c(OC(=O)c3cc(O)c(O)c(O)c3)c2)[C@H](OC(=O)c2cc(O)c(O)c(OC(=O)c3cc(O)c(O)c(O)c3)c2)[C@@H](OC(=O)c2cc(O)c(O)c(OC(=O)c3cc(O)c(O)c(O)c3)c2)[C@@H]1OC(=O)c1cc(O)c(O)c(OC(=O)c2cc(O)c(O)c(O)c2)c1)c1cc(O)c(O)c(OC(=O)c2cc(O)c(O)c(O)c2)c1`, the activity change, negative = cytotoxicity was 11.4% [at 15.8 µM] (inactive).
With `O=C1c2c(O)ccc(Nc3ccc(CCO)cc3)c2C(=O)c2c([N+](=O)[O-])ccc(O)c21` the Potency was “inactive”.
With `CCCCCCCC(=O)[O-].CCCCCCCC(=O)[O-].[Zn+2]` the Potency was “inactive”.
For `CC(C)OC(=O)c1cc2c(OCC(O)CNC(C)(C)C)cccc2[nH]1` (stereo not given), the Potency was “inactive”.
For `CCCCN(CCCC)C(=O)N(CCCC)CCCC`, the Potency was “inactive”.
For `O=S1(=O)CC(Cl)(Cl)C(Cl)(Cl)C1`, the Potency was 4.36 µM (active).
In the case of `Cc1cccc2c1cc1ccc3cccc4ccc2c1c34`, the Potency is reported as “inactive”.
For `CCCCCCCCOc1ccccc1C(=O)Nc1ccc(C(=O)OCC[N+](C)(CC)CC)cc1`, the Potency was 10.7 µM (active).
For `CC(=O)N1CCN(c2ccc(OC[C@H]3CO[C@](Cn4ccnc4)(c4ccc(Cl)cc4Cl)O3)cc2)CC1`, the Potency was 17.4 µM (active).
In the case of `N=C1N=C(N)c2ccccc21`, the Potency is reported as “inactive”.
For `Oc1cc2ccccc2c2ccccc12`, the Potency was 4.9 µM (active).
For `Nc1nc2ccccc2n1Cc1ccc(F)cc1`, the Potency was “inactive”.
With `Clc1ccc2nsnc2c1NC1=NCCN1` the Potency was “inactive”.
For `Oc1ccc(N=Nc2ccccc2)cc1`, the Potency was “inactive”.
With `CC1=NC(C)OC1C` (stereo not given) the Potency was “inactive”.
For `CCCC(c1cc(C(C)(C)C)c(O)cc1C)c1cc(C(C)(C)C)c(O)cc1C`, the Potency was 11.1 µM (active).
In the case of `CNc1ccc(O)cc1`, the Potency is reported as 34.6 µM (active).
For `CCCCN1CCCC[C@H]1C(=O)Nc1c(C)cccc1C`, the Potency was “inactive”.
With `CCC(C)(C)C1CCCCC1OC(C)=O` (stereo not given) the Potency was “inactive”.
For `O=C(N/N=C/c1ccccc1O)c1ccncc1`, the Potency was “inactive”.
For `COC(=O)C1=C(C)NC(C)=C(C(=O)OCC(C)C)C1c1ccccc1[N+](=O)[O-]` (stereo not given), the Potency was 49 µM (active) and inactive.
With `O=C1Cc2cc(CCN3CCN(c4nsc5ccccc45)CC3)c(Cl)cc2N1` the Potency was 23.9 µM (active).
With `CCCCc1oc2ccc(NS(C)(=O)=O)cc2c1C(=O)c1ccc(OCCCN(CCCC)CCCC)cc1` the Potency was 9.52 µM (active).
With `Cc1cc(N)c(S(=O)(=O)O)cc1Cl` the Potency was “inactive”.
With `C1CCCC1` the Potency was “inactive”.
For `OCCN1CCN(CC/C=C2/c3ccccc3Sc3ccc(C(F)(F)F)cc32)CC1`, the Potency was 19 µM (active).
For `O=C(OCC1CO1)C1CCCCC1C(=O)OCC1CO1` (stereo not given), the Potency was “inactive”.
For `COc1cccc(N)c1`, the Potency was “inactive”.
With `CSc1ccc(C(=O)c2[nH]c(=O)[nH]c2C)cc1` the Potency was “inactive”.
For `CSc1ccc2c(c1)C(N1CCN(C)CC1)Cc1ccccc1S2` (stereo not given), the Potency was 23.9 µM (active).
In the case of `CCCCCCCCCCCCc1ccc(O)cc1`, the Potency is reported as 13.8 µM (active).
With `CCCCCCCCNC(C)C(O)c1ccc(SC(C)C)cc1` (stereo not given) the Potency was 9.52 µM (active).
For `O=c1c(-c2ccccc2)c1-c1ccccc1`, the Potency was 6.01 µM (active).
With `COc1cc(/C=C/C(=O)O[C@H]2CC[C@]34C[C@]35CC[C@]3(C)[C@@H]([C@H](C)CCC=C(C)C)CC[C@@]3(C)[C@@H]5CC[C@H]4C2(C)C)ccc1O` the Potency was “inactive”.
